# Assay results published in the antibiotic and cytotoxicity screens of Wong et al. (2023).
# The whole screen tested about 39,000 compounds, of which about 3,300 (8.5%) were called active. This is one part of a sample in which actives are shown more often than they occur.
# System: HepG2
# Assay: cytotoxicity call (relative viability < 0.9)
# Settings: 10 µM
row,Structure (SMILES),cytotoxicity call
1,C[C@H]1CN([C@@H](C)CO)C(=O)Cc2cc(NC(=O)Nc3cccc4ccccc34)ccc2O[C@@H]1CN(C)CC1CCCCC1,active
2,C=CC1=C(C)C2=NC/1=C\C1=NC(=C\C3=NC(=C\C4=NC(=C\2)/C(C)=C4CCC(=O)O)/C(CCC(=O)O)=C3C)/C(C=C)=C1C,inactive
3,C[C@@H]1CN([C@@H](C)CO)C(=O)c2cc(NS(=O)(=O)c3cccs3)ccc2O[C@H]1CN(C)Cc1ccncc1,inactive
4,C[C@@H]1CCCCO[C@H](CN(C)Cc2ccccc2)[C@H](C)CN([C@H](C)CO)C(=O)c2cc(NS(=O)(=O)c3ccc(Cl)cc3)ccc2O1,active
5,CS(=O)(=O)N1CCCn2c(nc(CNC(=O)CC3CC3)cc2=O)C1,inactive
6,C[C@@H]1CN([C@@H](C)CO)C(=O)Cc2cc(NC(=O)Nc3cccc4ccccc34)ccc2O[C@H]1CN(C)Cc1ccc(Cl)c(Cl)c1,inactive
7,C[C@@H]1CCCCO[C@@H](CN(C)Cc2ccc(C(F)(F)F)cc2)[C@@H](C)CN([C@H](C)CO)C(=O)c2cc(NC(=O)Cc3ccccc3)ccc2O1,active
8,C[C@H](CO)N1C[C@H](C)[C@H](CN(C)Cc2ccc3c(c2)OCO3)OCCCC[C@H](C)Oc2ccc(NC(=O)Nc3ccc(C(F)(F)F)cc3)cc2C1=O,active
9,C[C@@H]1CN([C@@H](C)CO)C(=O)c2cc(NC(=O)CCC(F)(F)F)ccc2O[C@@H](C)CCCCO[C@H]1CN(C)C(=O)Nc1ccc(C(F)(F)F)cc1,inactive
10,C[C@H](O)C#Cc1ccc2c(c1)O[C@@H](CN(C)C(=O)c1ccccc1)[C@@H](C)CN([C@H](C)CO)S2(=O)=O,inactive
11,CCNC(=O)[C@@H]1[C@@H](CO)[C@@H]2Cn3c(ccc(C4=CCCC4)c3=O)[C@H]1N2S(=O)(=O)c1cn(C)cn1,inactive
12,COCC#Cc1ccc2c(c1)O[C@H](CN(C)C(=O)c1ccccc1F)[C@@H](C)CN([C@H](C)CO)S2(=O)=O,inactive
13,CCN(CC)CCOC(=O)C(c1ccccc1)C1CCCCC1.Cl (stereo unspecified),active
14,C[C@@H]1CN([C@H](C)CO)C(=O)c2cc(NS(C)(=O)=O)ccc2O[C@@H](C)CCCCO[C@H]1CN(C)C(=O)Nc1ccc(C(F)(F)F)cc1,inactive
15,CC(C)NC(=O)Nc1ccc2c(c1)CC(=O)N([C@@H](C)CO)C[C@@H](C)[C@H](CN(C)Cc1ccc(Oc3ccccc3)cc1)O2,inactive
16,CN(C)C1CCN(C(=O)c2cnc(-c3noc4cc(-c5ccccc5C(F)(F)F)ccc34)s2)CC1,active
17,NCCC(=O)N[C@@H](Cc1cnc[nH]1)C(=O)O.[Zn+3],inactive
18,C=CCOC(=O)[C@@H]1[C@H]2C(=O)O[C@H](c3ccccc3)[C@H](c3ccccc3)N2[C@H](c2ccc(OCCOC(=O)[C@H]3C[C@H]4C(=O)NCC(=O)N4[C@H]3c3cccc(OCCO)c3)cc2)[C@@]12C(=O)Nc1ccc(I)cc12,inactive
19,NC(=O)NCC#Cc1ccc2c(c1)[C@]1(C(=O)N2)[C@H](C(=O)N2CCN(c3ncccn3)CC2)[C@H]2C(=O)O[C@H](c3ccccc3)[C@H](c3ccccc3)N2[C@@H]1c1ccccc1OCCO,inactive
20,COc1cc(C=CC(=O)N2CCC=CC2=O)cc(OC)c1OC,active
21,C[C@H](CO)N1C[C@H](C)[C@H](CN(C)C(=O)Nc2ccc(C(F)(F)F)cc2)Oc2ccc(NC(=O)Cc3ccccc3)cc2CC1=O,inactive
22,C[C@H](CO)N1C[C@H](C)[C@@H](CN(C)C(=O)Nc2ccc(C(F)(F)F)cc2)Oc2c(NC(=O)Nc3ccccc3)cccc2C1=O,inactive
23,CN(C)CC(=O)N[C@H]1CC[C@H](CCNS(=O)(=O)c2ccccc2)O[C@H]1CO,inactive

row,Structure (SMILES),cytotoxicity call
1,C[C@@H]1CN([C@H](C)CO)C(=O)c2cccc(NS(=O)(=O)c3cccs3)c2O[C@@H]1CN(C)S(=O)(=O)c1cn(C)cn1,inactive
2,COc1ccc([Si](C)(C)[C@@H]2[C@@H](CC(=O)N3Cc4ccccc4C[C@H]3CO)O[C@]3(C(=O)N(Cc4cccc(N5C(=O)c6cccc7cccc5c67)c4)c4ccccc43)[C@H]2C)cc1,inactive
3,Cc1ccccc1S(=O)(=O)N1C[C@H](O)COC[C@H]2O[C@@H](CC(=O)N3CCC(Cc4ccccc4)CC3)CC[C@@H]21,active
4,C[C@H](O)[C@H](O)[C@@H](O)[C@@H](O)/C=N/NC(=O)c1cccc(C(=O)NO)c1,inactive
5,C[C@@H]1CN([C@@H](C)CO)C(=O)c2cc(NS(=O)(=O)c3cccs3)ccc2O[C@H]1CN(C)Cc1ccc(Cl)c(Cl)c1,inactive
6,COc1ccc(S(=O)(=O)Nc2cccc3c2O[C@H](CN(C)Cc2ccc(Oc4ccccc4)cc2)[C@@H](C)CN([C@@H](C)CO)C3=O)cc1,inactive
7,COc1ccc(C#Cc2ccc3c(c2)O[C@H](CN(C)C(C)=O)[C@H](C)CN([C@H](C)CO)S3(=O)=O)cc1,inactive
8,COc1ccc(S(=O)(=O)N(C)C[C@H]2Oc3c(NS(=O)(=O)c4ccc(C)cc4)cccc3C(=O)N([C@H](C)CO)C[C@H]2C)cc1,inactive
9,COc1ccc(-c2cnc3c(c2)C(=O)N([C@H](C)CO)C[C@H](C)[C@H](CN(C)C(=O)Cc2cccnc2)O3)cc1,inactive
10,COc1ccc(NC(=O)Nc2ccc3c(c2)C(=O)N([C@H](C)CO)C[C@H](C)[C@@H](CN(C)CC2CCCCC2)OCCCC[C@H](C)O3)cc1,inactive
11,C[C@@H]1CN([C@@H](C)CO)C(=O)c2cc(NS(=O)(=O)c3ccccc3)ccc2O[C@@H](C)CCCCO[C@@H]1CN(C)S(=O)(=O)c1ccc(Cl)cc1,inactive
12,COc1cc(C=CC(=O)N2CCCCCCC2)cc(OC)c1OC,inactive
13,COc1ccc(CN(C)C[C@H]2OCCCC[C@@H](C)Oc3ccc(NC(=O)Nc4ccc(F)cc4)cc3C(=O)N([C@@H](C)CO)C[C@@H]2C)cc1,active
14,Cc1ccc(S(=O)(=O)N(C)C[C@H]2OCCCC[C@H](C)Oc3ccc(NS(=O)(=O)c4ccc(Cl)cc4)cc3C(=O)N([C@H](C)CO)C[C@H]2C)cc1,inactive
15,CO[C@H]1CN(C)C(=O)c2cc(NC(=O)C3CC3)ccc2OC[C@@H](C)N(C(=O)C2CCOCC2)C[C@H]1C,inactive
16,C=C[C@](C)(O)CCC=C(C)C,inactive
17,CC(C)(C)C(=O)OCOP(=O)(OCOC(=O)C(C)(C)C)C(C)(Oc1ccc(O)cc1)P(=O)(OCOC(=O)C(C)(C)C)OCOC(=O)C(C)(C)C,active
18,O=C(C1=C[C@H](c2csc3ccccc23)C[C@H](OCc2ccc(CO)cc2)O1)N1CCN(Cc2ccc3c(c2)OCO3)CC1,inactive
19,C[C@H]1CN([C@@H](C)CO)C(=O)Cc2cc(NC(=O)Nc3cccc4ccccc34)ccc2O[C@@H]1CN(C)Cc1ccncc1,inactive
20,COc1cccc(S(=O)(=O)N2C[C@H](O)COC[C@H]3O[C@@H](CC(=O)N4CCOCC4)CC[C@@H]32)c1,inactive
21,Nc1ccccc1C(=O)N[C@H]1CCCCNC1=O,inactive
22,CC(C)NC(=O)Nc1ccc2c(c1)C(=O)N([C@@H](C)CO)C[C@@H](C)[C@H](CN(C)Cc1ccc(C(F)(F)F)cc1)OCCCC[C@H](C)O2,inactive
23,CCc1nc2c(OCC(=O)c3ccc(Cl)cc3Cl)cccn2c1N(C)C(=O)COc1ccccc1,active
